Screening results: PubChem, National Center for Advancing Translational Sciences (NCATS)
Hits are enriched below; roughly 19% of the tested compounds scored in any of these assays.
HT1080 IDH1KD tx: kills HT-1080 cells with IDH1 knockdown; HT-1080 IDH1 knockdown viability, ATP luminescence, 48 h; Potency, µM (doses to about 46.1 µM), for inactives: at the highest dose activity, negative = toxicity, usual class: cytotoxic; 2% of 360,000 active;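 also: potency is read from the fitted curve at half-maximal effect; 0% = DMSO wells and -100% = cell-free medium wells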
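Assay cells: HT-1080 with IDH1 knockdown, 750 per well, RPMI/5% FBS. Exposure: 48 h at 37 °C following 2 h pre-incubation. Read: CellTiter-Glo luminescence; fitted concentration-response, curve class assigned.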
IL-1B inflam inh: inflammasome signaling inhibition, IL-1 beta readout; AID 743279; THP-1 LPS/ATP IL-1B secretion, AlphaLISA, 16 h; active compounds read low; 4.7% of 360,000 active; activity change, % at 57.5 µM; in the data active = activity change below about -50%; inconclusive = mostly about -30% to -49%
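Secreted IL-1B measured by AlphaLISA bead assay after 16 h compound exposure of THP-1 cells; compounds (final up to 57.5 uM) added 1 h before LPS (250 ng/mL) and ATP (1.25 mM) stimulation; lower signal means less secretion.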
HT1080-NT tox: kills 2HG-producing HT-1080-NT fibrosarcoma cells; HT-1080-NT fibrosarcoma viability, CellTiter-Glo ATP luminescence, 48 h; Potency, µM (doses to about 46.1 µM), without a hit: top-dose activity, negative = less viability, most hits filed as cytotoxic; 1.6% of 360,000 active;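 also: NT is the 2HG producing partner of a matched IDH1 knockdown line; potency is read from the fitted curve at half-maximal effect; 0% = DMSO-treated cells and -100% = media-only wells without cells; nearly all actives have a fitted effect of over 55% in size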
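A 48-hour cytotoxicity screen used HT-1080-NT cells plated 2 hours before compound delivery. ATP-based CellTiter-Glo luminescence measured viability, normalized to DMSO and no-cell controls.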
DT40 TDP1 CPT: DT40-hTDP1 cell growth loss with CPT; chicken DT40 Tdp1-/-;hTDP1 cells + 20 nM CPT, ATP luminescence, 48 h; Potency, µM (top dose mostly 46.2 µM), without a hit: at the top dose activity change, negative = growth inhibition, actives largely listed as inhibitors; 12% of 420,000 active; also: potency is read from the fitted curve at half-maximal effect; nearly all actives have a fitted effect of over 55% in size
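Cell growth measured by CellTiter-Glo luminescence after a minimum 48 h, 37 C compound exposure with 20 nM CPT in Tdp1-knockout DT40 cells stably expressing hTDP1, seeded 400/well; qHTS titration format.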
DT40 TDP1 no CPT: qHTS for Inhibitors of human tyrosyl-DNA phosphodiesterase 1 (TDP1): qHTS in cells in absence of CPT; 15% of 420,000 active; AID 686978, 2013; Potency, µM (top dose mostly 46.2 µM), without a hit: at the highest dose activity change, negative = growth inhibition, most hits filed as inhibitors; DT40 Tdp1-/- hTDP1 cells, no CPT, ATP luminescence, 48 h; also: potency is read from the fitted curve at half-maximal effect; nearly all actives have a fitted effect of over 55% in size
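Luminescent ATP content (CellTiter-Glo) served as the growth readout. Knockout chicken DT40 cells expressing human TDP1 were exposed to compounds without camptothecin for a minimum 48 hr at 37 °C.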
Active calls of the source: *; ? = inconclusive; · = no result shown; [ ] = another dose, or the depositor's remark. Unless noted, calls follow the shape of the dose curve; as a rule, active = well fitted curve in the direction sought with a large enough effect; inconclusive = small, poorly fitted or top-dose-only effect, or another doubt; inactive = no such curve, though single readings can be large; an effect the other way counts as inactive or inconclusive. Unless noted, % is scaled to controls: 0 for no effect and ±100 for the full control effect.

SMILES | HT1080 IDH1KD tx | IL-1B inflam inh | HT1080-NT tox | DT40 TDP1 CPT | DT40 TDP1 no CPT
Cc1nn(-c2cc(C)c3ccccc3n2)c2c1CCC2 | 15% | -4 | 23% | ? | 23µM*
O=C(CSC1=Nc2ccccc2C2=NC(CC(=O)NC3CCCCC3)C(=O)N12)Nc1ccc(F)cc1 (stereo unspecified) | · | · | · | ? | -94%
CCOC(=O)C1CCN(CC(O)COc2ccc(C(=O)CC)cc2)CC1 (stereo unspecified) | 0% | 19 | -1% | 8% | -8%
Cc1[nH]c2ccccc2c1C(=O)/C=C/c1ccccc1 | ? | -96* | ? | ? | ?
COc1ccc(CN(C(=O)c2snc(C(N)=O)c2N)C(C(=O)NC2CCCC2)c2ccc(OC)c(OC)c2)cc1 (stereo unspecified) | -1% | -21 | 3% | ? | ?
Cc1cc2c(c(C)c1Br)C(c1ccc3c(c1)OCO3)CC(=O)O2 (stereo unspecified) | -3% | 42 | -1% | -6% | 6%
Oc1c(Br)cc(/C=N/Nc2ccc(Cl)nn2)cc1Br | -10% | 13 | -1% | 9% | ?
Brc1cc2ccccc2[n+](Cc2ccccc2)c1 | ? | 17 | ? | ? | 12µM*
CCc1cccc2c1NC(=O)C2(O)CC(=O)c1cccs1 (stereo unspecified) | 9% | 0 | 1% | 4% | -19%
CNC(=S)N(Cc1ccc(OC)cc1)Cc1cc2cccc(C)c2[nH]c1=O | 0% | -18 | -2% | 18µM* | 21µM*
O=C(c1cn(-c2ccccc2)nc1-c1cccc(Br)c1)N1CCOCC1 | -2% | ? | -1% | -21% | ?
COc1ccc(Cn2c(/C=C/c3ccccc3)nc3ccccc32)cc1 | ? | -78* | 11µM* | ? | -27%
CCOCCCNC(=O)c1cc2sc(Cl)cc2n1CC | ? | -10 | -22%[9.24 µM] | ? | ?
Cc1cc(Nc2cccc(Cl)c2)nc2ccc(NC(=O)Cc3c(F)cccc3Cl)cc12 | · | · | · | 13µM* | 7.3µM*
COCCCNC(=S)N1CCN(c2nc(-c3ccc(Cl)cc3)cs2)CC1 | -15% | -5 | -17% | ? | 18µM*
CN(C(=O)c1c2c(nc3ccccc13)C(=O)N(C1CCCCC1)C2)c1ccc(F)cc1 | · | · | · | -12% | -6%
CCSc1nnc(NC(=O)NCC(F)(F)F)s1 | 2% | 29 | 14% | -15% | -24%
CCOc1ccc(/C(O)=C2\C(=O)C(=O)N(c3cc(C)on3)C2c2ccccc2OC)cc1 (stereo unspecified) | 12% | 28 | 6% | -14% | -23%
N#Cc1ccccc1NC(=O)COc1ccccc1C(=O)Nc1ccccc1 | -11% | 0 | -14% | 16µM* | ?
CCOC(=O)CSc1nc2cc3c(cc2cc1C)OCO3 | 8% | 11 | 11% | -15% | -16%
Cc1ccc(-n2c(=O)c3oc4ccccc4c3n(Cc3ccccc3)c2=O)cc1C | · | · | · | 21µM* | 13µM*
CC(C)c1ccc2oc(=O)cc(CN3CCCCC3)c2c1 | 12% | -2 | 18% | 29µM* | 23µM*
COC(=O)N/N=C/c1ccc([N+](=O)[O-])s1 | ? | -17 | -1% | 13µM* | 15µM*
O=C(Nc1cc(Cl)ccc1N1CCOCC1)C1CC1 | 9% | -4 | 9% | -4% | -13%
Cc1ccc(-n2cccn2)c(CN2CCCC(C(=O)c3ccc4c(c3)OCO4)C2)c1 (stereo unspecified) | ? | -60* | -15% | ? | ?
